An excerpt weighted towards active compounds, which were near 3.9% of everything screened.
BoNT-F LC inh – blocks Botulinum neurotoxin F light chain protease; Multiplex microsphere protease cleavage assay, flow cytometry; inhibition, % at 10 µM; 360,000 compounds, 0.22% hits; AID 588497; in the data active = inhibition above about 35%, passing the limit was not always enough; inconclusive = no clear call, values can overlap the other calls; note: plate controls were buffer without enzyme for full effect and enzyme alone for no effect
3CLpro inhibitor – SARS-CoV 3CLpro protease inhibition | P0C6X7 | 290,000 compounds, 0.14% hits | inhibition, % at 6 µM | recombinant SARS-CoV 3CLpro, quenched FRET peptide cleavage; in the data active = inhibition above about 12%
CCHF vOTU inh – blocks the CCHF virus ovarian tumor domain protease; inhibition, % at 11.5 µM; 370,000 compounds, 0.55% hits; CCHFV vOTU protease, Pep-AMC fluorescence; AID 651958; in the data active = inhibition above about 30%; note: 0% = vehicle wells with enzyme and 100% = no enzyme wells
BoNT-A LC inh2 – blocks Botulinum neurotoxin A light chain protease; multiplex microsphere protease substrate cleavage, flow cytometry; inhibition, % at 10 µM; 360,000 compounds, 0.17% hits; AID 588499; note: plate controls were buffer without enzyme for full effect and enzyme alone for no effect
Bead autofluor – flagged as autofluorescent in microsphere protease counterscreen; compound autofluorescence counterscreen, microsphere flow cytometry; stronger effect = higher value; AID 624483; fluorescence intensity (concentration not given with the values); 360,000 compounds, 3.1% hits; in the data active = fluorescence intensity above about 16000; inconclusive = no clear call, values can overlap the other calls
Anthrax LF prot – blocks Bacillus anthracis lethal factor protease; P15917; multiplex microsphere protease cleavage assay, LF; inhibition, % at 10 µM; 360,000 compounds, 0.12% hits; note: plate controls were buffer without enzyme for full effect and enzyme alone for no effect
Target sequence (P15917 whole entry, looked up): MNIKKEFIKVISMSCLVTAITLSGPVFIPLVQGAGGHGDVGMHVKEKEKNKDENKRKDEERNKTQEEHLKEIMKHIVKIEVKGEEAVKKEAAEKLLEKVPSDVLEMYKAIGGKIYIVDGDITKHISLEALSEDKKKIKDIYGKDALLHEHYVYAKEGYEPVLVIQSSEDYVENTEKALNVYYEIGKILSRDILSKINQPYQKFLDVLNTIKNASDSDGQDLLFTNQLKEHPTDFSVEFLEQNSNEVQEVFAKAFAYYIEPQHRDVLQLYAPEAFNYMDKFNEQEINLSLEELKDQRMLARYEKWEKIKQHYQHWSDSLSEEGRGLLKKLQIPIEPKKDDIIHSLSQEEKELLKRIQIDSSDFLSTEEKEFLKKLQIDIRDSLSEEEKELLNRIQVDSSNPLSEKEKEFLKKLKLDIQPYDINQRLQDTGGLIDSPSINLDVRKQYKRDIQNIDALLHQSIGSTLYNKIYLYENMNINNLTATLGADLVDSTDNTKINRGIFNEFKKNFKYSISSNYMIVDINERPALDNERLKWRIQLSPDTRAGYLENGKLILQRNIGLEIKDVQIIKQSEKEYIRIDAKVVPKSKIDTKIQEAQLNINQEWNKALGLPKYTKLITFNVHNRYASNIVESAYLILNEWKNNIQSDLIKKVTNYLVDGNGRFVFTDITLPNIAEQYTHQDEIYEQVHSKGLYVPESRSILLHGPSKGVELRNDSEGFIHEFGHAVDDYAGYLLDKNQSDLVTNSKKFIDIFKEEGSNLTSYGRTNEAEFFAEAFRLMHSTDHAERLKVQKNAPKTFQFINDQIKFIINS
* marks the source's active call; other numbers are inactive results. Cut-off read from the data, not from the text of the source, unless noted: active = inhibition above about 30%; inconclusive = no clear call, values can overlap the other calls; inactive = below that.

Results for O=c1c2c3c(sc2n2cnnc2n1CCc1ccccc1)CCCC3 ?
BoNT-F LC inh: -2; 3CLpro inhibitor: -7; CCHF vOTU inh: 11; BoNT-A LC inh2: -2; Bead autofluor: 16649*; Anthrax LF prot: -4

How did CC(=O)c1cc(-c2cc(C(F)(F)F)cc(C(F)(F)F)c2)c(=O)n2c1CCC2 do in these assays?
CCHF vOTU inh: 10

How did CC(=O)NCCn1c(SCc2cc(=O)n3cc(Cl)ccc3n2)nc2ccccc2c1=O do in these assays?
BoNT-F LC inh: 4; 3CLpro inhibitor: 1; CCHF vOTU inh: 0; BoNT-A LC inh2: inconclusive; Bead autofluor: 21005*; Anthrax LF prot: 0

What do the screens show for `COc1cccc(C(=O)Nc2cc(C)on2)c1`?
BoNT-F LC inh: -6; CCHF vOTU inh: 3; BoNT-A LC inh2: -1; Bead autofluor: 3897; Anthrax LF prot: -6

What do the screens show for `CCOC(=O)Cn1nc(C)n(-c2ccc(C(C)C)cc2)c1=O`?
BoNT-F LC inh: -5; 3CLpro inhibitor: 1; CCHF vOTU inh: -4; BoNT-A LC inh2: -2; Bead autofluor: 16947*; Anthrax LF prot: -4

How did COc1ccc(-n2c(N)cc(=O)nc2SCC(=O)N2CCN(c3ccccc3)CC2)cc1 do in these assays?
BoNT-F LC inh: -13; 3CLpro inhibitor: -5; CCHF vOTU inh: -5; BoNT-A LC inh2: -3; Bead autofluor: 6629; Anthrax LF prot: -1

How did O=C(N/N=C/c1ccc(O)cc1O)c1ccc(NC(=O)C2CCCCC2)cc1 do in these assays?
BoNT-F LC inh: 4; 3CLpro inhibitor: -8; CCHF vOTU inh: 6; BoNT-A LC inh2: 2; Bead autofluor: 4739; Anthrax LF prot: 36*

How did O=C(O)C1CC=CCC1C(=O)NCc1ccc2c(c1)OCO2 (centres undefined) do in these assays?
BoNT-F LC inh: -4; 3CLpro inhibitor: -3; CCHF vOTU inh: -4; BoNT-A LC inh2: -2; Bead autofluor: 23458*; Anthrax LF prot: 1

Results for Cn1c(=O)cc(OCC(=O)N2CCN(c3ccccc3Cl)CC2)c2ccccc21 ?
CCHF vOTU inh: 8

How did CCN(CCOC(=O)Nc1ccc(Cl)cc1)C(=O)Nc1ccc(Cl)cc1 do in these assays?
CCHF vOTU inh: -2

What do the screens show for `O=C(c1cc(C2CC2)nc2ccccc12)N1N=C(C(F)F)CC1(O)C(F)F` (centres undefined)?
BoNT-F LC inh: 2; 3CLpro inhibitor: 3; CCHF vOTU inh: 4; BoNT-A LC inh2: 3; Bead autofluor: 18689*; Anthrax LF prot: -10

How did CCOc1ccc(-n2c(COc3ccccc3)nnc2SCC(=O)Nc2ccc(OCc3ccccc3)cc2)cc1 do in these assays?
CCHF vOTU inh: -3

What do the screens show for `CCOc1cc2[nH]c(=S)n(CCCN(CC)CC)c(=O)c2cc1OCC`?
BoNT-F LC inh: 7; 3CLpro inhibitor: 1; CCHF vOTU inh: 5; BoNT-A LC inh2: 0; Bead autofluor: 8924; Anthrax LF prot: 9

How did CC1(c2ccccn2)Nc2ccccc2-c2nc3ccccc3n21 (centres undefined) do in these assays?
BoNT-F LC inh: -4; 3CLpro inhibitor: 6; CCHF vOTU inh: -237; BoNT-A LC inh2: -1; Bead autofluor: 22286*; Anthrax LF prot: -3

What do the screens show for `Cc1ccc(-c2nn3c(C)nnc3s2)cc1NC(=O)c1ccc(-c2ccc(Cl)cc2Cl)o1`?
BoNT-F LC inh: 2; 3CLpro inhibitor: 1; CCHF vOTU inh: -15; BoNT-A LC inh2: inconclusive; Bead autofluor: 16181*; Anthrax LF prot: 2

What do the screens show for `Cc1cc(NC(=O)c2ccc(NS(=O)(=O)c3ccc(F)cc3)cc2)no1`?
CCHF vOTU inh: 2

Results for Cc1cc(NS(=O)(=O)c2ccc(NC(=O)COc3ccccc3C(C)C)cc2)no1 ?
BoNT-F LC inh: -10; 3CLpro inhibitor: 6; CCHF vOTU inh: 20; BoNT-A LC inh2: 0; Bead autofluor: 4414; Anthrax LF prot: -13

How did Cc1nn(-c2ccccc2)c2sc(C(=O)NC3CCCC3)cc12 do in these assays?
CCHF vOTU inh: 1

What do the screens show for `CC(=O)c1cc(-c2ccc(-c3ccccc3)c(F)c2)c(=O)n2c1CCC2`?
CCHF vOTU inh: 0

Results for CN1CCN(NC(=O)CN2C(=O)/C(=C/c3ccccc3Cl)SC2=S)CC1 ?
BoNT-F LC inh: -6; 3CLpro inhibitor: 0; CCHF vOTU inh: 11; BoNT-A LC inh2: -1; Bead autofluor: 16697*; Anthrax LF prot: -4

Results for C=CCN(CC#Cc1cccnc1)Cc1ccc(OC)cc1OC ?
CCHF vOTU inh: 4

How did Cc1ccccc1C(=O)NC1CCCCN(Cc2cccc(Cl)c2)C1=O (centres undefined) do in these assays?
CCHF vOTU inh: 1

Results for COc1ccc(C(=O)OCC(=O)Nc2ccc(F)cc2F)cc1OC ?
BoNT-F LC inh: -6; 3CLpro inhibitor: -5; CCHF vOTU inh: 0; BoNT-A LC inh2: -1; Bead autofluor: 3602; Anthrax LF prot: -1

What do the screens show for `O=C(OCC(=O)N1CCN(C(=O)c2ccco2)CC1)c1cc(-c2ccccc2)nc2ccccc12`?
BoNT-F LC inh: -10; 3CLpro inhibitor: 7; CCHF vOTU inh: 4; BoNT-A LC inh2: -1; Bead autofluor: inconclusive; Anthrax LF prot: -10

Results for c1ccc(Cn2ccc3ccc(-c4ccc5ccn(Cc6cccc(-c7cccs7)c6)c5c4)cc32)cc1 ?
CCHF vOTU inh: 5

What do the screens show for `COc1cccc(C2c3c(C)nn(-c4ccc([N+](=O)[O-])cc4)c3N=C3C(=O)Nc4ccccc4N32)c1` (centres undefined)?
BoNT-F LC inh: -3; 3CLpro inhibitor: 2; CCHF vOTU inh: -4; BoNT-A LC inh2: 1; Bead autofluor: 3467; Anthrax LF prot: 2

Results for COc1nsnc1N1CCOCC1 ?
BoNT-F LC inh: 4; 3CLpro inhibitor: 3; CCHF vOTU inh: 3; BoNT-A LC inh2: 0; Bead autofluor: 3386; Anthrax LF prot: -2

How did Cc1ccc2c(c1)N(CCC(=O)NCC1COc3ccccc3O1)C(=O)CO2 (centres undefined) do in these assays?
BoNT-F LC inh: 3; 3CLpro inhibitor: 3; CCHF vOTU inh: -5; BoNT-A LC inh2: 1; Bead autofluor: 21396*; Anthrax LF prot: -6

Results for Cc1ccc(/C=C2/NC(=O)N(Cc3ccccc3)C2=O)s1 ?
BoNT-F LC inh: 14; 3CLpro inhibitor: 3; CCHF vOTU inh: -6; BoNT-A LC inh2: 20; Bead autofluor: 11374; Anthrax LF prot: 10

Results for O=c1c(-c2nnc(SCc3ccc(Cl)cc3Cl)o2)cccn1Cc1ccccc1 ?
BoNT-F LC inh: -1; 3CLpro inhibitor: 2; CCHF vOTU inh: -20; BoNT-A LC inh2: inconclusive; Bead autofluor: 22041*; Anthrax LF prot: 0

What do the screens show for `CCOC(=O)[C@@]12CCCC3=C1N(CCC3)C(=O)[C@H]2CC(=O)N1CCSCC1`?
CCHF vOTU inh: 5

Results for CC(CC(=O)NC1CCSC1=O)c1ccccc1 (centres undefined) ?
BoNT-F LC inh: -13; 3CLpro inhibitor: 1; CCHF vOTU inh: -28; BoNT-A LC inh2: -2; Bead autofluor: 11715; Anthrax LF prot: -2

What do the screens show for `CN1CCN(CCc2nc3cc(NC(=O)c4ccco4)ccc3n2C)CC1`?
3CLpro inhibitor: 2; CCHF vOTU inh: 6

What do the screens show for `Cc1n[nH]c2ccc(Br)cc2c1=O`?
BoNT-F LC inh: 0; CCHF vOTU inh: -2; BoNT-A LC inh2: 0; Bead autofluor: 2849; Anthrax LF prot: -3

What do the screens show for `O=C(O)c1cc(N2C(=O)C3C4C=CC(C4)C3C2=O)ccc1NCc1cccnc1` (centres undefined)?
BoNT-F LC inh: -1; 3CLpro inhibitor: 2; CCHF vOTU inh: -6; BoNT-A LC inh2: 0; Bead autofluor: 23049*; Anthrax LF prot: -2

Compound activity (PubChem BioAssay)
